Reference: PubChem BioAssay (Tox21)
A number with no mark means an inactive call. Where a call stands in place of a potency, no number is given. Active and inactive are the calls of the source. Calls follow the shape of the full dose curve.

experiment: G protein-coupled receptor (GPCR) small molecule agonists, calcium flux assay: HEK293 wild type cell line counter screen (AID 1920065); conditions: HEK293 WT calcium flux, fluorescence, agonist mode; series mostly up to 57.6 µM; activation: at the top concentration
Excerpt: U.S. Tox21 Program National Center for Advancing Translational Sciences [NCATS] Division of Preclinical Innovation [DPI] U.S. Environmental Protection Agency [EPA] National Institutes of Environmental Health Sciences [NIEHS] National Toxicology Program [NTP] U.S. Food and Drug Administration [FDA] Assay overview: The increased intracellular calcium release that occurred upon G protein-coupled receptor (GPCR) activation led to the frequent use of calcium flux assays to detect GPCR activation. For the purpose of studying and screening compounds that may activate GPCR, receptor-overexpressing models were typically generated using Hek293 wild-type (WT) cells. In order to eliminate the compounds that may have induced calcium release for non-specific activation, a counter-assay utilizing calcium flux on Hek293 WT cells was performed. The data were formulated in order to serve as a control for any calcium flux detection utilizing Hek293 cells with either GPCR overexpression or gene modification. The procurement of Hek293 WT cells from ATCC. Fluorescence intensity can be utilized to determine the activation of the compound in a calcium flux assay. As a counter control, this cell line was utilized to screen the Tox21 10K compound library.
Assay Protocol Summary: Hek293 cells were dispensed at 1500cells/4uL/well in 1536-well black wall/clear bottom plates using a multidrop dispenser. After the assay plates were incubated at a 37 C/5% CO2 incubator for 18 hours, 4 uL of Calcium Dye Solution was added to each well. The plates were incubated at 37 C for 1 hour. For agonist mode, 23 nL of compounds dissolved in DMSO, positive control (ATP) or DMSO only was transferred to the assay plate by a pin tool station. The fluorescence intensity in the plates was measured using FDSS 7000EX kinetic plate reader with a filter set of Ex/Em=480/540 for 3 min at 1 sec intervals. Each test compound was measured at 15 concentrations and in triplicates.

SMILES | Potency | activation [%]
Cc1cc(-c2cc(C)c(N)c(C)c2)cc(C)c1N | inactive | 
N#CC(Br)Br | inactive | 
COc1ccc(C=O)cc1 | inactive | 
CCOC(=S)S | inactive | 
CCOC(=O)c1ccccc1N | inactive | 
C#CC(C)(C)NC(=O)c1cc(Cl)cc(Cl)c1 | inactive | 
CCC(Cl)[N+](=O)[O-] (stereo not given) |  | -0.319
CNC(=O)N(C)c1nnc(C(C)(C)C)s1 | inactive | 
C=C(C)CCl | inactive | 
CCNc1nc(Cl)nc(NCC)n1 | inactive | 
N#Cc1ccccn1 | inactive | 
CCn1cc[n+](C)c1C | inactive | 
CCCCn1cc[n+](C)c1 | inactive | 
Cc1ccc2ccccc2c1 |  | 1.26
CCOc1cc(C=O)ccc1O | inactive | 
N#CCBr |  | 0.54
CN(C)N=O | inactive | 
O=C1C2CC=CCC2C(=O)N1SC(Cl)(Cl)Cl (stereo not given) |  | -0.194
COC(=O)Cc1ccccc1 |  | -1.01
CCOC(=O)C(C)OC(=O)c1cc(Oc2ccc(C(F)(F)F)cc2Cl)ccc1[N+](=O)[O-] (stereo not given) | inactive | 

SMILES | Potency | activation [%]
CCC(C)(C)c1ccc(O)cc1 | inactive | 
Cc1ccc(N)cc1N | inactive | 
CCC(C)(CC)c1cc(NC(=O)c2c(OC)cccc2OC)on1 | inactive | 
c1ccc2c(c1)CCCC2 | inactive | 
CC1CN1 (stereo not given) |  | 0.581
CCCCOCCOP(=O)(OCCOCCCC)OCCOCCCC | inactive | 
CC1(C)[C@H](C(=O)O[C@H](C#N)c2cccc(Oc3ccccc3)c2)[C@@H]1/C=C(\Cl)C(F)(F)F | inactive | 
CC(=[OH+])/C=C(/C)[O-].CC(=[OH+])/C=C(\C)[O-].CC(=[OH+])/C=C(\C)[O-].[Fe] |  | -0.602
O=[N+]([O-])c1cccc(O)c1 |  | 0.0807
ClCCOCCCl | inactive | 
CC(C)N(C(=O)SCC(Cl)=C(Cl)Cl)C(C)C | inactive | 
NC(=O)CN1CCCC1=O | inactive | 
CN1CC[C@]23c4c5ccc(O)c4O[C@H]2[C@@H](O)CC[C@H]3[C@H]1C5 |  | -0.0258
NC(=S)c1c(Cl)cccc1Cl |  | -1.28
O=C(O)COc1ccccc1 | inactive | 
Cn1c(-c2ccccc2)cc(-c2ccccc2)[n+]1C | inactive | 
COc1ccc(C=O)cc1OC | inactive | 
CCOP(=S)(OCC)SCn1c(=O)oc2cc(Cl)ccc21 | inactive | 
Nc1ccc(Oc2ccc(N)cc2)cc1 | inactive | 
ClC1(Cl)C2(Cl)C3(Cl)C4(Cl)C(Cl)(Cl)C5(Cl)C3(Cl)C1(Cl)C5(Cl)C24Cl (stereo not given) |  | 3.19
